Results from PubChem BioAssay (NCI).
“And” between values parts separate entries of the source, which are not always exact repeats. Identical values can stand only once. Compounds without any hit were thinned out: in the full panel of roughly 79,000, 15% have a hit. Where a structure was tested more than once in an assay, its records may differ in their call. The source made the active and inactive calls. Rule as the data show it: active = growth inhibition above about 70%; inactive = the rest.

How the values were obtained:
[1] = NCI Yeast Anticancer Drug Screen. Data for the mlh1 rad18 strain (AID 175); settings: S. cerevisiae mlh1 rad18 strain growth inhibition, stronger effect = higher value
Outline: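 Test agents were incubated with a yeast strain of defined genotype (DNA damage repair defect). Inhibition of growth was derived by comparison with vehicle-exposed cultures.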

[2] = NCI Yeast Anticancer Drug Screen. Data for the rad18 strain (AID 177); settings: S. cerevisiae rad18 mutant growth inhibition, stronger effect = higher value
Outline: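 A genetically defined yeast mutant impaired in DNA damage repair was treated with test compounds, then its growth was measured against cultures receiving vehicle alone.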

[3] = NCI Yeast Anticancer Drug Screen. Data for the rad52 strain (AID 147);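 also: 0% = growth of vehicle-treated control cultures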; settings: S. cerevisiae rad52 mutant growth inhibition, stronger effect = higher value
Outline: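 Screen used a yeast mutant impaired in DNA repair. After compound exposure, growth was measured. Values reflect inhibition compared with vehicle-treated cells.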

[4] = NCI Yeast Anticancer Drug Screen. Data for the wt1 strain (AID 149);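 also: 0% = growth of vehicle-treated wt1 cultures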; settings: S. cerevisiae wt1 strain (SPY 50644) growth inhibition, stronger effect = higher value
Outline: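 wt1 strain grown with compound or vehicle; inhibition taken from the growth difference.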

[5] = NCI Yeast Anticancer Drug Screen. Data for the mgt1 strain (AID 153); settings: S. cerevisiae mgt1 mutant growth inhibition, stronger effect = higher value
Outline: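 Genetically defined yeast (mgt1) treated with compound; inhibition of growth expressed against vehicle-treated controls.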

[6] = NCI Yeast Anticancer Drug Screen. Data for the rad50 strain (AID 155);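 also: 0% = growth of vehicle-only cultures of the same strain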; settings: S. cerevisiae rad50 strain growth inhibition, stronger effect = higher value
Outline: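 DNA repair mutant yeast, compound exposure, growth read-out; inhibition is taken relative to vehicle.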

[7] = NCI Yeast Anticancer Drug Screen. Data for the mec2-1 strain (AID 157); settings: S. cerevisiae mec2-1 strain, stronger effect = higher value
Outline: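 Readout is yeast growth inhibition, normalised to vehicle-treated controls, in the mec2-1 strain exposed to compound.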

[8] = NCI Yeast Anticancer Drug Screen. Data for the rad14 strain (AID 159);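 also: 0% = growth of vehicle-treated control cultures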; settings: S. cerevisiae rad14 strain growth inhibition, stronger effect = higher value
Outline: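 DNA repair-defective yeast, compound-exposed; % growth inhibition derived by comparison with vehicle-treated controls.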

[9] = NCI Yeast Anticancer Drug Screen. Data for the sgs1 mgt1 strain (AID 161);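 also: 0% = growth of cultures given vehicle only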; settings: S. cerevisiae sgs1 mgt1 strain, stronger effect = higher value
Outline: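 Growth of a repair-deficient yeast mutant was monitored after compound treatment and expressed as inhibition relative to vehicle-treated cultures.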

[10] = NCI Yeast Anticancer Drug Screen. Data for the CLN2oe strain (AID 163);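 also: 0% = growth of vehicle-only control cultures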; settings: S. cerevisiae CLN2oe strain, stronger effect = higher value
Outline: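 Values reflect how much compound exposure reduced yeast growth, referenced to vehicle-exposed cells. Assay organism is a strain with a defined genetic change affecting cell-cycle control.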

[11] = NCI Yeast Anticancer Drug Screen. Data for the cln2 rad14 strain (AID 165);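 also: 0% = growth equal to vehicle treated cultures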; settings: S. cerevisiae cln2 rad14 strain, stronger effect = higher value
Outline: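 Relative to vehicle controls, growth inhibition of compound-treated cln2 rad14 yeast was recorded.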

[12] = NCI Yeast Anticancer Drug Screen. Data for the bub3 strain (AID 167); settings: S. cerevisiae bub3 mutant strain, stronger effect = higher value
Outline: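 In this screen, a yeast mutant lacking normal mitotic checkpoint function is challenged with compound. Relative growth versus vehicle gives the inhibition value.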

[13] = NCI Yeast Anticancer Drug Screen. Data for the wt2 strain (AID 169);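 also: 0% = growth of vehicle-treated yeast cultures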; settings: S. cerevisiae wt2 strain growth inhibition, stronger effect = higher value
Outline: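 Values express reduction in yeast growth under compound treatment, referenced to vehicle-treated cells.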

[14] = NCI Yeast Anticancer Drug Screen. Data for the mlh1 strain (AID 171);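 also: 0% = growth of vehicle-treated control cultures of the same strain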; settings: S. cerevisiae mlh1 strain growth inhibition, stronger effect = higher value
Outline: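 Steps: expose the defined-mutant yeast strain to compound; expose a parallel culture to vehicle; measure growth; express compound effect as inhibition relative to the vehicle culture.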

[15] = NCI Yeast Anticancer Drug Screen. Data for the sgs1 strain (AID 173);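 also: 0% = growth of vehicle-only control cultures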; settings: S. cerevisiae sgs1 mutant, stronger effect = higher value
Outline: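 Treat defined-mutant yeast with compound; measure growth; calculate inhibition relative to vehicle-treated cells.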

[16] = NCI Yeast Anticancer Drug Screen. Data for the rad50EPP+ strain (AID 151);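 also: 0% = growth of vehicle-treated control cultures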; settings: S. cerevisiae rad50 mutant strain, stronger effect = higher value
Outline: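 Exposing the rad50EPP+ strain to each compound, growth was compared with vehicle-only cultures to give inhibition.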

[17] = at 5.0 µM (retest, dose inferred, filed as 0.5)
[18] = at 50.0 µM (retest, dose inferred, filed as 5.0)

Measured: growth inhibition

O=C1c2ccc3ccccc3c2CCC1N1CCCCC1 (centres undefined)
inactive: [1]; [17] 31% | [2]; at 1.2 µM 6% | [2]; at 3.7 µM 13% | [2]; at 11.0 µM 26% | [2]; at 33.0 µM 65%
active: [1]; [18] 99% | [1]; at 50.0 µM 97% | [2]; at 100.0 µM 97%

O=C(O)C1C2C=CC(C2)C1c1ccccc1 (centres undefined)
30.1% (inactive) and 95.9% (active): [12]; at 50.0 µM
active: [12]; at 33.0 µM 73% | [12]; [18] 93% | [12]; at 100.0 µM 85%
inactive: [3]; at 1.2 µM -1% | [3]; at 3.7 µM 0% | [3]; at 11.0 µM -2% | [3]; at 33.0 µM -3% | [3]; at 100.0 µM 5% | [4]; at 1.2 µM -3% | [4]; at 3.7 µM -1% | [4]; at 11.0 µM -3% | [4]; at 33.0 µM -9% | [4]; at 100.0 µM 1% | [5]; at 1.2 µM -1% | [5]; at 3.7 µM -1% | [5]; at 11.0 µM -4% | [5]; at 33.0 µM -5% | [5]; at 100.0 µM 2% | [6]; at 1.2 µM -1% | [6]; at 3.7 µM 26% | [6]; [17] -1% | [6]; at 11.0 µM 1% | [6]; at 33.0 µM 0% | [6]; [18] 4% | [6]; at 50.0 µM 10.9% and 4.35% | [6]; at 100.0 µM 17% | [7]; at 1.2 µM 0% | [7]; at 3.7 µM 0% | [7]; [17] -1% | [7]; at 11.0 µM 0% | [7]; at 33.0 µM -1% | [7]; [18] 3% | [7]; at 50.0 µM 1.4% and 9.7% | [7]; at 100.0 µM 9% | [8]; at 1.2 µM -5% | [8]; at 3.7 µM -7% | [8]; at 11.0 µM -10% | [8]; at 33.0 µM -11% | [8]; at 100.0 µM -4% | [9]; [17] -3% | [9]; [18] 3% | [9]; at 50.0 µM 7% and -6.6% | [10]; at 1.2 µM -4% | [10]; at 3.7 µM -10% | [10]; at 11.0 µM -4% | [10]; at 33.0 µM -6% | [10]; at 100.0 µM 5% | [11]; [17] -5% | [11]; [18] -5% | [11]; at 50.0 µM -0.2% and 0.6% | [12]; at 1.2 µM 6% | [12]; at 3.7 µM 20% | [12]; [17] 34% | [12]; at 11.0 µM 45% | [13]; at 1.2 µM -2% | [13]; at 3.7 µM 5% | [13]; at 11.0 µM -4% | [13]; at 33.0 µM -3% | [13]; at 100.0 µM 8% | [14]; at 1.2 µM -1% | [14]; at 3.7 µM 0% | [14]; at 11.0 µM 1% | [14]; at 33.0 µM 0% | [14]; at 100.0 µM 11% | [15]; at 1.2 µM -5% | [15]; at 3.7 µM -5% | [15]; at 11.0 µM -5% | [15]; at 33.0 µM 6% | [15]; at 100.0 µM 40% | [1]; [17] -3% | [1]; [18] 5% | [1]; at 50.0 µM 10.6% and 6.5% | [2]; at 1.2 µM -1% | [2]; at 3.7 µM -3% | [2]; at 11.0 µM -2% | [2]; at 33.0 µM 10% | [2]; at 100.0 µM 60%

CC1CC(Br)C(=O)O1 (centres undefined)
active: [3]; at 33.0 µM 89% | [3]; at 100.0 µM 92% | [4]; at 100.0 µM 88% | [16]; at 33.0 µM 88% | [16]; at 100.0 µM 89% | [5]; at 100.0 µM 86% | [6]; at 33.0 µM 74% | [6]; [18] 95% | [6]; at 50.0 µM 86.7% | [6]; at 100.0 µM 89% | [7]; at 33.0 µM 95% | [7]; [18] 98% | [7]; at 50.0 µM 92.2% | [7]; at 100.0 µM 95% | [9]; [18] 77% | [9]; at 50.0 µM 87.8% | [10]; at 33.0 µM 95% | [10]; at 100.0 µM 96% | [11]; [18] 86% | [11]; at 50.0 µM 84.8% | [12]; at 11.0 µM 74% | [12]; at 33.0 µM 96% | [12]; [18] 98% | [12]; at 50.0 µM 88.5% | [12]; at 100.0 µM 97% | [13]; at 100.0 µM 86% | [14]; at 33.0 µM 79% | [14]; at 100.0 µM 90% | [15]; at 100.0 µM 88% | [1]; [18] 97% | [1]; at 50.0 µM 83.8% | [2]; at 100.0 µM 88%
inactive: [3]; at 1.2 µM -27% | [3]; at 3.7 µM -35% | [3]; at 11.0 µM -18% | [4]; at 1.2 µM -48% | [4]; at 3.7 µM -49% | [4]; at 11.0 µM -22% | [4]; at 33.0 µM 67% | [16]; at 1.2 µM 12% | [16]; at 3.7 µM 11% | [16]; at 11.0 µM 34% | [5]; at 1.2 µM -52% | [5]; at 3.7 µM -49% | [5]; at 11.0 µM -24% | [5]; at 33.0 µM 69% | [6]; at 1.2 µM -67% | [6]; at 3.7 µM -55% | [6]; [17] -14% | [6]; at 11.0 µM -34% | [7]; at 1.2 µM -30% | [7]; at 3.7 µM -18% | [7]; [17] 1% | [7]; at 11.0 µM 31% | [9]; [17] 9% | [10]; at 1.2 µM -44% | [10]; at 3.7 µM -44% | [10]; at 11.0 µM -13% | [11]; [17] 39% | [12]; at 1.2 µM 8% | [12]; at 3.7 µM 22% | [12]; [17] 44% | [13]; at 1.2 µM -52% | [13]; at 3.7 µM -40% | [13]; at 11.0 µM -25% | [13]; at 33.0 µM 30% | [14]; at 1.2 µM -54% | [14]; at 3.7 µM -51% | [14]; at 11.0 µM -18% | [15]; at 1.2 µM -41% | [15]; at 3.7 µM -40% | [15]; at 11.0 µM -31% | [15]; at 33.0 µM 68% | [1]; [17] -9% | [2]; at 1.2 µM -57% | [2]; at 3.7 µM -50% | [2]; at 11.0 µM -28% | [2]; at 33.0 µM 69%
